Shown is part of a subset that was picked to be rich in hits.
aSyn UTR act – Activators via SNCA 5'UTR binding, MLPCN. alpha-synuclein 5'UTR reporter, activators screen. activity score, % (tested at 7.5 µM), hits read low. actives 7.1% (n = 300,000). AID 1814, 2009; in the data active = activity score below about -60%
Large screens that a line does not name were inactive.

CCn1c(C)c(C)c2cc(C(=O)Nc3cccc(Cl)c3)ccc21	aSyn UTR act -117.4
N#Cc1c(NC(=O)C2CC2)sc2c1CCCCC2	aSyn UTR act -119
Cc1ccc(S(=O)(=O)c2nc(S(C)(=O)=O)sc2N2CCCCCC2)cc1	aSyn UTR act -113
Cc1cccc(Nc2ncc3c(n2)CC(C)CC3=O)c1 (centres undefined)	aSyn UTR act -127
CC(=O)Nc1ccc(SCC(=O)Nc2sccc2C#N)cc1	aSyn UTR act -111
N/C(=N\N=C\c1cccc(O)c1)c1nonc1N	aSyn UTR act -106
COc1ccc(C(=O)N/N=C(/C)c2ccc(N3CCCCC3)cc2)cc1	aSyn UTR act -68.0
O=C(Nc1nc(-c2ccncc2)cs1)c1ccco1	aSyn UTR act -85.6
CCc1ccc(NC(=O)N2CCC(c3ccccc3)C2)cc1 (centres undefined)	aSyn UTR act -172
N#C/C(=C/c1ccccc1[N+](=O)[O-])c1nc(C2CC2)cs1	aSyn UTR act -301
COc1ccc(C2=NN(C(C#N)c3ccc(OC)cc3)C(c3ccccc3)C2)cc1 (centres undefined)	aSyn UTR act -250
O=C(Nc1ccc(N2CCCC2=O)cc1)c1cccc(F)c1	aSyn UTR act -98
CC(C)Oc1ccc(C2c3c(oc4ccccc4c3=O)C(=O)N2CCCN2CCOCC2)cc1 (centres undefined)	aSyn UTR act -76.0
C=CCOc1c(Cl)cc(CNc2ccc(C)c(Cl)c2)cc1OC	none
Cc1ccc(NC(=O)c2cnccn2)cc1C	aSyn UTR act -72
O=C(CCN1C(=O)/C(=C/c2ccccc2Cl)SC1=S)N1CCOCC1	aSyn UTR act -73
CC(=O)N(/N=C1\Sc2ccccc2C1=O)c1cccc(C)c1	aSyn UTR act -127
Cc1ccc2cc3cc(C(=O)N4CC(C)CC(C)C4)oc3nc2c1 (centres undefined)	aSyn UTR act -120.2
COCCn1c(C)cc(C(=O)CSc2ccc3ccccc3n2)c1C	aSyn UTR act -140.9
CC(=O)c1ccc(NC(=O)c2cnn3ccccc23)cc1	none
CCc1ccc(OCC(=O)Nc2ncn[nH]2)cc1	aSyn UTR act -87
O=C(OCc1nnc(-c2ccc(Cl)cc2)o1)C12CC3CC(CC(O)(C3)C1)C2	aSyn UTR act -204.6
O=C(N/N=C/c1ccc(Cl)cc1)c1ccc2c(c1)OCO2	aSyn UTR act -396
FCCCOc1ccc(-c2nccc(-c3ccccn3)n2)cc1	aSyn UTR act -63.4
COc1ccc2nc(N3CCOCC3)cc(C)c2c1	aSyn UTR act -79
CC(C)(C)c1ccc(-c2csc(NNC3=NCCCCC3)n2)cc1	aSyn UTR act -78.3
Cc1ccc(C(=O)Oc2ccc(/C=N/NC(N)=O)cc2)cc1	aSyn UTR act -124
Cn1cc(SCC(=O)Nc2ccc3c(c2)OCCO3)c2ccccc21	aSyn UTR act -77.8
O=C(CSc1ccc(Cl)cc1)Nc1ccc(-c2nc3ccccc3[nH]2)cc1	aSyn UTR act -94.1
Cc1cccc(Nc2nc(-c3cccs3)cs2)n1	aSyn UTR act -91
C=C(C)CNC(=O)CCc1nnc(C2(c3ccc(Cl)cc3)CCC2)o1	aSyn UTR act -98.2
Cc1sc(NC(=O)c2ccccc2F)c(CN2CCCCC2C)c1C (centres undefined)	aSyn UTR act -296.4
Cc1ccc(NC(=O)ON=C2CCCC2)cc1	aSyn UTR act -205
CCOc1ccccc1NC(=O)c1ccc2ccccc2c1	aSyn UTR act -81
CN(C)c1ccc(N=Nc2ccc(C(=O)O)cc2)cc1	none
N/C(=N\N=C\c1ccc(O)c(O)c1)c1nonc1N	aSyn UTR act -130
O=C(NCCc1ccc(Cl)cc1)c1ccc2nccnc2c1	aSyn UTR act -109
N/C(=N/OC(=O)c1ccccc1Cl)c1ncc([N+](=O)[O-])s1	aSyn UTR act -80
O=C(Nc1sc2c(c1C(=O)NCc1ccco1)CCCC2)c1ccc2c(c1)OCO2	aSyn UTR act -187
Cc1ccc(OCC(=O)Nc2nnn(C)n2)c(C)c1	aSyn UTR act -87
Nc1nc(COc2ccc3ccccc3c2)cs1	aSyn UTR act -79
Cc1ccc(C(=O)Nc2ncc3c(Cl)cccc3n2)cc1	none
Cc1ccsc1C(=O)N/N=C/C=C/c1ccccc1[N+](=O)[O-]	aSyn UTR act -138
Cc1ccc2c(c1)c(C)c(C)n2CC(O)Cn1nnc2ccccc21 (centres undefined)	aSyn UTR act -70.1
Nc1ccc(-c2nnc(-c3ccc(N)cc3)o2)cc1	aSyn UTR act -106
Cc1ccc(NC(=O)Cc2nc(CSc3nnc(-c4ccc5c(c4)OCO5)o3)cs2)cc1	aSyn UTR act -77
COc1ccc(NC(=O)c2ccc3ccccc3n2)cc1S(=O)(=O)N1CCCCC1	aSyn UTR act -122.2
O=C(c1cc(COc2ccc3ncccc3c2)on1)N1CCC[C@H]1CO	aSyn UTR act -66.7
Cc1c(C(=O)Nc2nc3ccccc3[nH]2)oc2c(Cl)cccc12	aSyn UTR act -136.1
c1cncc(Nc2nc(-c3cccnc3)cs2)c1	aSyn UTR act -71.6
O=C(O)c1ccccc1-c1ccc(/C=C2\SC(=O)N(c3ccccc3)C2=O)o1	aSyn UTR act -72
Cc1ccc2cc(NC(=O)c3ccccc3)ccc2n1	aSyn UTR act -85
Fc1ccccc1/C=N/Nc1ncnc2ccccc12	aSyn UTR act -241.1
CNc1oc(-c2cccc3ccccc23)nc1C#N	aSyn UTR act -104.8
Fc1ccccc1-c1csc(-c2cccnc2)n1	aSyn UTR act -105
CC(C)n1cnc2cc(NCc3ccco3)ccc21	aSyn UTR act -109.0
COc1ccc(C(=O)OCCc2ccc(O)cc2)cc1	aSyn UTR act -179
Cc1cc(OCCN2CCOCC2)ccc1[N+](=O)[O-]	aSyn UTR act -80
FC(F)(F)c1ccc(-c2nnc(-c3cccnc3)o2)cc1	aSyn UTR act -88.0
C=CCN=c1scc(C)n1/N=C/c1ccc(O)c(O)c1	aSyn UTR act -156
Cc1cccc(/C=N/NC(=O)Cc2cccs2)c1	aSyn UTR act -74
O=C(CSCc1ccccc1Cl)N1CCN(c2ccccn2)CC1	aSyn UTR act -82
COc1ccc(C(C)NC(=O)Nc2ccc(C(C)=O)cc2)cc1OC (centres undefined)	aSyn UTR act -100
Cc1ccc(C(=O)N(C)c2ccc(OCC(=O)N3c4ccc(C)cc4C4CN(C)CCC43)cc2)cc1 (centres undefined)	aSyn UTR act -86
Cc1cccc(-c2noc(Cc3ccccc3)n2)c1	aSyn UTR act -169.5
CC(=NC1CCCC1)c1c(C)[nH]n(-c2nc3ccccc3s2)c1=O	none
O=C(Nc1ccccc1F)c1ccc2ncsc2c1	aSyn UTR act -175
Cc1ccc(CNc2ccc(N3CCOCC3)cc2)cc1	aSyn UTR act -108
COc1ccc(C(=O)NCCn2ccc3ccccc32)cc1	aSyn UTR act -131
N#C/C(=N\Nc1cccc(F)c1)C(=N)N1CCCCCC1	aSyn UTR act -95
Cn1c(CCNC(=O)c2ccccc2)nc2cc(NC(=O)c3ccco3)ccc21	aSyn UTR act -80.9
COC(=O)c1ccc2c(=O)n3c(nc2c1)SCC(c1ccccc1)=N3	aSyn UTR act -112
On1c(-c2ccc(Cl)cc2)nc2ccccc21	aSyn UTR act -146.5
CSc1ccc(/C=C(/NC(=O)c2ccccc2)C(=O)N2CCN(C)CC2)cc1	aSyn UTR act -147
COc1cccc(Nc2ncnc3nc[nH]c23)c1	aSyn UTR act -83
COc1cc(/C=C/C(=O)c2ccc(O)cc2)ccc1OCC#N	aSyn UTR act -133.5
O=C(Nc1ccccc1)ON=C1CCCC1	aSyn UTR act -82
Cn1c(/C=C/c2ccc(Br)cc2)nc2ccccc2c1=O	aSyn UTR act -171
CC(C)=C1C2C=CC1C(C(=O)Nc1cccc(C)c1)C2C(=O)O (centres undefined)	aSyn UTR act -62

Bioassay records from PubChem BioAssay.
